Data from PubChem BioAssay (EPA / NIEHS).
“And” between values parts separate entries of the source, which are not always exact repeats. Equal values may be shown once. Some structures have more than one record in an assay (separate samples or runs), and their calls can disagree. The source made the active and inactive calls. The calls were made as follows: active = hit-call score of the fitted dose curve at least 0.9, where 1 is the maximum; inactive = score below 0.9.

read-out: Vascular cell adhesion molecule 1 (VCAM1), VCAM1 (gene 7412); experiment: BSK_hDFCGF_VCAM1: BioMAP Diversity Plus: hDFCGF Assay for Vascular cell adhesion molecule 1 (VCAM1) Biomarker Activity (AID 2283065); settings: primary human foreskin fibroblasts; actives raise or lower the signal
Procedure: BSK_hDFCGF is a cell-based, multiplexed-readout assay that uses foreskin fibroblast, a human skin primary cell, with measurements taken at 24 hours after chemical dosing in a 96-well plate.BSK_hDFCGF_VCAM1 is an assay component measured in the BSK_hDFCGF assay. It measures VCAM-1 antibody related to regulation of gene expression using ELISA technology.Data from the assay component BSK_hDFCGF_VCAM1 was analyzed into 1 assay endpoint. This assay endpoint, BSK_hDFCGF_VCAM1, was analyzed with bidirectional fitting relative to DMSO as the negative control and baseline of activity. Using a type of binding reporter, gain or loss-of-signal activity can be used to understand changes in the signaling as they relate to the gene VCAM1. Furthermore, this assay endpoint can be referred to as a primary readout, because this assay has produced multiple assay endpoints where this one serves a signaling function. To generalize the intended target to other relatable targets, this assay endpoint is annotated to the cell adhesion molecules intended target family, where the subfamily is Immunoglobulin CAM.
The levels of cell surface (or secreted, indicated by the prefix "s") biomarker endpoints were measured by ELISA. Overt cytotoxicity to cells in confluent adherent cultures (all systems other than the BT system) was assessed by measuring total protein levels using sulforhodamine B (SRB) staining in parallel cultures at the time of biomarker measurements, indicated as SRB endpoints. For proliferation assays for adherent cell types, individual cell types are cultured at sub-confluence and relative cell numbers quantified by SRB staining at time points optimized for each system (48 h: 3C and CASM3C systems; 72 h: BT and HDF3CGF systems; 96 h: SAg system). SRB was performed by staining cells with 0.1% SRB after fixation with 10% TCA and reading wells at 560 nm.Viability and proliferation of PBMC (T cells) was quantified by Alamar Blue reduction for the SAg and BT systems. For PBMC viability (referred to as PBMC Cytotoxicity within the assay endpoint names), cells were plated (75,000/well in a 96-well plate) and then chemical samples added for 1 h before addition of activators, SEB and TSST-1 (20 ng/mL final concentration each). Cells were incubated for 90 h. Then, Alamar Blue (20 uL/well) (Invitrogen, Cat DAL1100) was added for 6 h, and the plates were read with a fluorescence microplate reader at 546/580 nm (excitation/emission). For PBMC proliferation, cells were plated and activated as above but incubated for only 16 h prior to addition of Alamar Blue. Plates were read after 6 h.

Compound | AC50 | outcome
C#CC1(O)CC[C@H]2[C@@H]3CCC4=CCCC[C@@H]4[C@H]3CC[C@@]21C (stereo partly drawn) | 37.5 µM (active) | 
CO[Si](OC)(OC)c1ccccc1 |  | inactive
C=CCOCC(O)CCl (stereo not drawn) |  | inactive
O=C(Cl)c1cc(C(=O)Cl)cc(C(=O)Cl)c1 | 15.2 µM (active) | 
Nc1ccc(N)c(Cl)c1 | 13 µM (active) and 17.1 µM (active) | 
c1ccc2c(c1)ccc1cc3c(ccc4ccccc43)cc12 | 0.0192 µM (active) | inactive
C=CC(=O)OCC(Br)CBr (stereo not drawn) | 1.65 µM (active) | 
S=C(NC1CCCCC1)NC1CCCCC1 |  | inactive
O=C(c1ccc(O)cc1)c1ccc(O)cc1O | 16.6 µM (active) | inactive
CCO[Si](C)(OCC)OCC |  | inactive
CC(C)C(=O)C(C)C |  | inactive
COc1ccc2nc(N)sc2c1 |  | inactive
O=Nc1ccc(O)cc1 |  | inactive
C=C[Si](OC(C)=O)(OC(C)=O)OC(C)=O |  | inactive
CCCCNc1ccc(NCCCC)c2c1C(=O)c1ccccc1C2=O |  | inactive
C/C=C\C/C=C/CCCCCCCCOC(C)=O | 24.6 µM (active) | 
CCCCC(CC)COC(=O)c1ccccc1O (stereo not drawn) | 14.6 µM (active) | 
C=CCOc1c(Br)cc(Br)cc1Br | 33.1 µM (active) | 

Compound | AC50 | outcome
CCOc1nc(F)cc2nc(S(=O)(=O)Nc3c(Cl)cccc3C(=O)OC)nn12 |  | inactive
c1ccc(-c2ccccn2)nc1 |  | inactive
O=C(Nc1ccccc1SSc1ccccc1NC(=O)c1ccccc1)c1ccccc1 |  | inactive
CCCCCCCCc1ccc(Nc2ccc(CCCCCCCC)cc2)cc1 |  | inactive
CCO[Si](CCCN=C=O)(OCC)OCC |  | inactive
CC(C)(c1cc(Br)c(OCCO)c(Br)c1)c1cc(Br)c(OCCO)c(Br)c1 | 7.21 µM (active) | 
CCOC(=O)c1ccccc1C(=C1C=C(Br)C(=O)C(Br)=C1)c1cc(Br)c(O)c(Br)c1 | 4.49 µM (active) and 3.7 µM (active) | 
COCc1c(C(C)C)nc(C(C)C)c(/C=C/[C@@H](O)C[C@@H](O)CC(=O)O)c1-c1ccc(F)cc1 |  | inactive
CCCCC(CC)COCC1CO1 (stereo not drawn) |  | inactive
c1ccc2c(c1)ccc1ncccc12 |  | inactive
CCCCC/C=C\C/C=C\CCCCCCCC(=O)OC | 26.9 µM (active) | 
CCCCCCCCCCCCCCCC[N+](C)(C)CC | 1.82 µM (active) | 
CN1C(=O)N(C)C(O)C1O (stereo not drawn) |  | inactive
O=c1c2ccccc2oc2ccccc12 |  | inactive
C=CC=CC=CCCCCC |  | inactive
CC1OC1C1CCC2(C)OC2C1 (stereo not drawn) |  | inactive
O=C1CCCN1CCO |  | inactive
N#[N+]c1ccc2c(S(=O)(=O)[O-])cccc2c1O |  | inactive
